Measurements as given in paper PMC7862700, “An all-to-all approach to the identification of sequence-specific readers for epigenetic DNA modifications on cytosine”.

Experiments:
Test in all cases: DAPPL (digital affinity profiling via proximity ligation, sequencing); 10 mM Tris-HCl pH 7.5, 50 mM NaCl, 1 mM DTT, 4% glycerol, room temperature, 30 min; GST-TFs on glutathione beads, 16-mer random dsDNA library, 0.1% formaldehyde crosslink after washing; high values mean tight binding
FEV = target: T1, FEV (Homo sapiens, UniProt Q99581 1-238); details: protein: recombinant; tags: N-terminal GST; dsDNA, one strand shown
T1 sequence: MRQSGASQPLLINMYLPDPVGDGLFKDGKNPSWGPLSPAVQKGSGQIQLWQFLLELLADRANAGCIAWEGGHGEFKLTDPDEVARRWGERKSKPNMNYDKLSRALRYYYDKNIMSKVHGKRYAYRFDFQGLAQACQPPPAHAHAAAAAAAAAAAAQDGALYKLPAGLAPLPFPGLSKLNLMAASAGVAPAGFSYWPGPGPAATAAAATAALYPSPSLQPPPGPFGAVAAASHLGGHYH
Method in brief: (§1)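 Pools of DNA-barcoded human transcription factors, expressed in yeast as GST fusions on glutathione beads and combined with a tag-only sample, were incubated with 200 nmole of a 16-mer random double-stranded DNA library. Incubation took 30 min at room temperature in Tris/NaCl/DTT/glycerol buffer and was followed by washing, 0.1% formaldehyde crosslinking, proximity ligation (BsaI/T4 ligase, 1 h, 37 °C), PCR amplification and sequencing on an Illumina NextSeq500. Binding signal is the ratio of a hexamer's read frequency for a factor to its frequency for the tag-only sample.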

ETV5 = ETV5 (Homo sapiens, UniProt P41161 1-510); details: protein: recombinant; tags: N-terminal GST; dsDNA, one strand shown
ETV5, sequence (P41161 whole entry): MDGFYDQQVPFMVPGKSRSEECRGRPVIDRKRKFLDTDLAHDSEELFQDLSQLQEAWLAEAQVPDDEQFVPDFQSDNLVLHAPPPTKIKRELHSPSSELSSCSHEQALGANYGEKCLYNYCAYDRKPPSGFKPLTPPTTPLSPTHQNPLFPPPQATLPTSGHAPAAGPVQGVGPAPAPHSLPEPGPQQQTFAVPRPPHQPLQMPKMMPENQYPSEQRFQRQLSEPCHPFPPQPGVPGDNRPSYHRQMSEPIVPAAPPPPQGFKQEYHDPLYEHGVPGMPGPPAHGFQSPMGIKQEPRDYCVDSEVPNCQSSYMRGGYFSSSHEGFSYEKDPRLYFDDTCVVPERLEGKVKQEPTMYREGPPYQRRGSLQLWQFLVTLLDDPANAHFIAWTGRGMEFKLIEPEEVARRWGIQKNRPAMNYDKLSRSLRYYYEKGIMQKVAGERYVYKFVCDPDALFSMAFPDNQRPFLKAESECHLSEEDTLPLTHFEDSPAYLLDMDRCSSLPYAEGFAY
Method in brief: as §1

HSF1 = HSF1 (Homo sapiens, UniProt Q00613 1-529); details: protein: recombinant; tags: N-terminal GST; chain copies: 3; dsDNA, one strand shown
HSF1, sequence (Q00613 whole entry): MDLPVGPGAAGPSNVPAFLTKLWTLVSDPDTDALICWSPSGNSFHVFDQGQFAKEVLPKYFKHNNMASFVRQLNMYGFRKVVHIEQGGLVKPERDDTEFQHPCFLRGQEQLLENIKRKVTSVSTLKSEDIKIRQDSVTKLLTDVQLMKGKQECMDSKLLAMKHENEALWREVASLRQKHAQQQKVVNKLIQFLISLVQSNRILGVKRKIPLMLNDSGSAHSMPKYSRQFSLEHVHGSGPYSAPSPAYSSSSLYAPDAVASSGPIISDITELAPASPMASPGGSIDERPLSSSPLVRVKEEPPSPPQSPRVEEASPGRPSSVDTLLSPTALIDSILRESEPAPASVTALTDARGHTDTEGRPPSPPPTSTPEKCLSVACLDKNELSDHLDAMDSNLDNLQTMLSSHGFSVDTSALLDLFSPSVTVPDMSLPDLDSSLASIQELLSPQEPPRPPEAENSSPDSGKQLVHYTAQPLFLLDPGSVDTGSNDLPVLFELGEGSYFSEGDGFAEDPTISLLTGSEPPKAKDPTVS
Method in brief: as §1

SPIC = target: T2, SPIC (Homo sapiens, UniProt Q8N5J4 1-248); details: protein: recombinant; tags: N-terminal GST; dsDNA, one strand shown
T2 sequence: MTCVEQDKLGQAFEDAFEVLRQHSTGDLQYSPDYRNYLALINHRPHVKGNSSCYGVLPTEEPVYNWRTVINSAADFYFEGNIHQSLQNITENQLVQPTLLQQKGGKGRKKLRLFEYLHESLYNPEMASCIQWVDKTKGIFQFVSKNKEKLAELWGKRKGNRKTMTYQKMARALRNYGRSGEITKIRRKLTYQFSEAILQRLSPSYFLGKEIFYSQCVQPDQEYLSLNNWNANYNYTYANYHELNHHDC
Method in brief: as §1

ELF4 = ELF4 (Homo sapiens, UniProt Q99607 1-663); details: protein: recombinant; tags: N-terminal GST; dsDNA, one strand shown
ELF4, sequence (Q99607 whole entry): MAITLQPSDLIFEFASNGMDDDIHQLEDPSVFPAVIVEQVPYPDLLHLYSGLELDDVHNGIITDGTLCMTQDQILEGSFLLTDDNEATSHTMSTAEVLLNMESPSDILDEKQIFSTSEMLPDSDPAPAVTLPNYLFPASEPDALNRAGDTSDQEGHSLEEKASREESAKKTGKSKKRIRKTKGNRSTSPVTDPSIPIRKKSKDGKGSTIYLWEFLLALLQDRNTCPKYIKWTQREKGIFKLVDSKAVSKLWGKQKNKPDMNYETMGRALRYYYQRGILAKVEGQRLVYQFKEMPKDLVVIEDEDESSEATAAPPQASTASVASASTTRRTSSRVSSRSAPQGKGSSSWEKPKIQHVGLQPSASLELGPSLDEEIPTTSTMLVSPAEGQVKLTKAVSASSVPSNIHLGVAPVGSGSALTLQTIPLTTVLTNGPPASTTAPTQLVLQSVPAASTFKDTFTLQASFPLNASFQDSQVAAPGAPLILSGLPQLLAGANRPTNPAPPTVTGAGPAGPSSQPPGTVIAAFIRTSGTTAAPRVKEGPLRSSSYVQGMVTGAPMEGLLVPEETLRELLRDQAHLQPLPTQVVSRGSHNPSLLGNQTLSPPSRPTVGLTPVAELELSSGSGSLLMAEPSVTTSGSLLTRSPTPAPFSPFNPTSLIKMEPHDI
Method in brief: as §1

ELK4 = target: T3, ELK4 (Homo sapiens, UniProt P28324-2 1-405); details: protein: recombinant; tags: N-terminal GST; dsDNA, one strand shown
T3 sequence: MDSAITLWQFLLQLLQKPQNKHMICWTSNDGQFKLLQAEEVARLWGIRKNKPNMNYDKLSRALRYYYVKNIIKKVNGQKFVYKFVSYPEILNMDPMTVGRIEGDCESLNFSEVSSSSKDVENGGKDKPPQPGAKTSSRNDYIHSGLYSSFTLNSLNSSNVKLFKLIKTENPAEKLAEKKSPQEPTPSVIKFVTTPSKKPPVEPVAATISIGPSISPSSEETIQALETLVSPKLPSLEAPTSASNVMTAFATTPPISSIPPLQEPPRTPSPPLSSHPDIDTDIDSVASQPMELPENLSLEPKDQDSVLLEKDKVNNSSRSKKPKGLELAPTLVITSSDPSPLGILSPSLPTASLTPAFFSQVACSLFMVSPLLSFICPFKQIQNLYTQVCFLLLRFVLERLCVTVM
Method in brief: as §1

ETV2 = target: T4, ETV2 (Homo sapiens, UniProt O00321 1-342); details: protein: recombinant; tags: N-terminal GST; dsDNA, one strand shown
T4 sequence: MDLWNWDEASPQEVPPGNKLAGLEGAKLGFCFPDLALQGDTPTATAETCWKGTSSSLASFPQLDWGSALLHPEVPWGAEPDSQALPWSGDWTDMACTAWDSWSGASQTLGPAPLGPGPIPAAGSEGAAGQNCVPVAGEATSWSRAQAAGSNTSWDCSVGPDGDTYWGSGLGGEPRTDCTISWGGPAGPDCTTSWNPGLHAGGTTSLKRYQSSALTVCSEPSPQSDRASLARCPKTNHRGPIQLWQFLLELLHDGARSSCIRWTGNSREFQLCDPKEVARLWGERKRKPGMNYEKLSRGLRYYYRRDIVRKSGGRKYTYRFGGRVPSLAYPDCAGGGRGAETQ
Method in brief: as §1

ELF3 = target: T5, ELF3 (Homo sapiens, UniProt P78545 1-371); details: protein: recombinant; tags: N-terminal GST; dsDNA, one strand shown
T5 sequence: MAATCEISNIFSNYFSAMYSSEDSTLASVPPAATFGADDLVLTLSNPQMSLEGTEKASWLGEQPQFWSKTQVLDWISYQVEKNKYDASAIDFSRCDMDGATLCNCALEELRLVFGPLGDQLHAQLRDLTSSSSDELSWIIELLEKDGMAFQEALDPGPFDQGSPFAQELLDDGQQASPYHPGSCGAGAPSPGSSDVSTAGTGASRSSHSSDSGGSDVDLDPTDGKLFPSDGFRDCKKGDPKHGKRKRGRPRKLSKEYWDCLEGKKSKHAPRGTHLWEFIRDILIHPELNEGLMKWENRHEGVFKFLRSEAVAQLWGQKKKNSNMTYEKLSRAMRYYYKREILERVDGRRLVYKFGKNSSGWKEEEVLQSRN
Method in brief: as §1

CRX = CRX (Homo sapiens, UniProt O43186 1-299); details: protein: recombinant; tags: N-terminal GST; dsDNA, one strand shown
CRX, sequence (O43186 whole entry): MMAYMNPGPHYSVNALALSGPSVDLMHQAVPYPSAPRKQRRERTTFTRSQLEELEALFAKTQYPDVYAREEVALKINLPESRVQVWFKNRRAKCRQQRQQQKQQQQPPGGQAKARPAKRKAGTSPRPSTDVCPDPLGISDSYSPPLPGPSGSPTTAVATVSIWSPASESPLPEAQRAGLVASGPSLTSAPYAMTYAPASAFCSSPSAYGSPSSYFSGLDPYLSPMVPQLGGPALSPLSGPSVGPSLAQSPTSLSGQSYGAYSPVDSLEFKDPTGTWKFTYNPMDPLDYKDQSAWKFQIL
Method in brief: as §1

ETV1 = ETV1 (Homo sapiens, UniProt P50549 1-477); details: protein: recombinant; tags: N-terminal GST; dsDNA, one strand shown
ETV1, sequence (P50549 whole entry): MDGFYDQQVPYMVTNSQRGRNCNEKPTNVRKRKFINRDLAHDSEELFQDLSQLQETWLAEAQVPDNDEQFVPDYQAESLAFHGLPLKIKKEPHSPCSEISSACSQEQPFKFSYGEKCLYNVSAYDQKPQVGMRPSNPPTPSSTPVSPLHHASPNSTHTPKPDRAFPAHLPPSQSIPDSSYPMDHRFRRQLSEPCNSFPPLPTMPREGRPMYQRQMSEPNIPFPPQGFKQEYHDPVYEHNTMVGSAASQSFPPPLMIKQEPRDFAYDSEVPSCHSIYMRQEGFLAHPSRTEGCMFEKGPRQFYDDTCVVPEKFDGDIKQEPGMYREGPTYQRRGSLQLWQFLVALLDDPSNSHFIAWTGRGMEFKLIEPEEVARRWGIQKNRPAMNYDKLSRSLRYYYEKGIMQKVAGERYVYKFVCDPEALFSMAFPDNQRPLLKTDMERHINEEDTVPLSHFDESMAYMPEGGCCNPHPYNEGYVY
Method in brief: as §1

| Sequence | binding signal (FEV) | binding signal (ETV5) | binding signal (HSF1) | binding signal (SPIC) | binding signal (ELF4) | binding signal (ELK4) | binding signal (ETV2) | binding signal (ELF3) | binding signal (CRX) | binding signal (ETV1) |
| --- | --- | --- | --- | --- | --- | --- | --- | --- | --- | --- |
| CCTCAT | 1.26 fold enrichment (6-mer frequency, TF over GST control) | 1.31 fold enrichment (6-mer frequency, TF over GST control) | 1.08 fold enrichment (6-mer frequency, TF over GST control) | 1.45 fold enrichment (6-mer frequency, TF over GST control) | 1.39 fold enrichment (6-mer frequency, TF over GST control) | 1.3 fold enrichment (6-mer frequency, TF over GST control) | 1.1 fold enrichment (6-mer frequency, TF over GST control) | 1.27 fold enrichment (6-mer frequency, TF over GST control) | 1.1 fold enrichment (6-mer frequency, TF over GST control) | 1.37 fold enrichment (6-mer frequency, TF over GST control) |
| ATCATG | 1.13 fold enrichment (6-mer frequency, TF over GST control) | 1.09 fold enrichment (6-mer frequency, TF over GST control) | 1.09 fold enrichment (6-mer frequency, TF over GST control) | 1.09 fold enrichment (6-mer frequency, TF over GST control) | 1.09 fold enrichment (6-mer frequency, TF over GST control) | 1.14 fold enrichment (6-mer frequency, TF over GST control) | 1.18 fold enrichment (6-mer frequency, TF over GST control) | 1.25 fold enrichment (6-mer frequency, TF over GST control) | 1.21 fold enrichment (6-mer frequency, TF over GST control) | 1.19 fold enrichment (6-mer frequency, TF over GST control) |
| GATCCC | 1.18 fold enrichment (6-mer frequency, TF over GST control) | 1.13 fold enrichment (6-mer frequency, TF over GST control) | 1.22 fold enrichment (6-mer frequency, TF over GST control) | 1.22 fold enrichment (6-mer frequency, TF over GST control) | 1.26 fold enrichment (6-mer frequency, TF over GST control) | 1.2 fold enrichment (6-mer frequency, TF over GST control) | 1.23 fold enrichment (6-mer frequency, TF over GST control) | 1.18 fold enrichment (6-mer frequency, TF over GST control) | 1.32 fold enrichment (6-mer frequency, TF over GST control) | 1.22 fold enrichment (6-mer frequency, TF over GST control) |
| ATTTTC | 1.35 fold enrichment (6-mer frequency, TF over GST control) | 1.44 fold enrichment (6-mer frequency, TF over GST control) | 2.04 fold enrichment (6-mer frequency, TF over GST control) | 1.44 fold enrichment (6-mer frequency, TF over GST control) | 1.64 fold enrichment (6-mer frequency, TF over GST control) | 1.5 fold enrichment (6-mer frequency, TF over GST control) | 1.63 fold enrichment (6-mer frequency, TF over GST control) | 1.48 fold enrichment (6-mer frequency, TF over GST control) | 1.67 fold enrichment (6-mer frequency, TF over GST control) | 1.4 fold enrichment (6-mer frequency, TF over GST control) |
| ACACTA | 1.14 fold enrichment (6-mer frequency, TF over GST control) | 1.14 fold enrichment (6-mer frequency, TF over GST control) | 1.12 fold enrichment (6-mer frequency, TF over GST control) | 1.14 fold enrichment (6-mer frequency, TF over GST control) | 1.13 fold enrichment (6-mer frequency, TF over GST control) | 1.16 fold enrichment (6-mer frequency, TF over GST control) | 1.1 fold enrichment (6-mer frequency, TF over GST control) | 1.19 fold enrichment (6-mer frequency, TF over GST control) | 1.11 fold enrichment (6-mer frequency, TF over GST control) | 1.03 fold enrichment (6-mer frequency, TF over GST control) |
| AAGCAG | 1.09 fold enrichment (6-mer frequency, TF over GST control) | 1.18 fold enrichment (6-mer frequency, TF over GST control) | 1.05 fold enrichment (6-mer frequency, TF over GST control) | 1.09 fold enrichment (6-mer frequency, TF over GST control) | 1.12 fold enrichment (6-mer frequency, TF over GST control) | 1.06 fold enrichment (6-mer frequency, TF over GST control) | 1.13 fold enrichment (6-mer frequency, TF over GST control) | 1.04 fold enrichment (6-mer frequency, TF over GST control) | 1.11 fold enrichment (6-mer frequency, TF over GST control) | 1.19 fold enrichment (6-mer frequency, TF over GST control) |
| TGCGAA | 1.14 fold enrichment (6-mer frequency, TF over GST control) | 1.23 fold enrichment (6-mer frequency, TF over GST control) | 1.21 fold enrichment (6-mer frequency, TF over GST control) | 1.02 fold enrichment (6-mer frequency, TF over GST control) | 1.21 fold enrichment (6-mer frequency, TF over GST control) | 1.19 fold enrichment (6-mer frequency, TF over GST control) | 1.18 fold enrichment (6-mer frequency, TF over GST control) | 1.14 fold enrichment (6-mer frequency, TF over GST control) | 1.06 fold enrichment (6-mer frequency, TF over GST control) | 1.19 fold enrichment (6-mer frequency, TF over GST control) |
| CTTGAA | 1.05 fold enrichment (6-mer frequency, TF over GST control) | 1.09 fold enrichment (6-mer frequency, TF over GST control) | 1.26 fold enrichment (6-mer frequency, TF over GST control) | 1.09 fold enrichment (6-mer frequency, TF over GST control) | 1.19 fold enrichment (6-mer frequency, TF over GST control) | 1.22 fold enrichment (6-mer frequency, TF over GST control) | 1.11 fold enrichment (6-mer frequency, TF over GST control) | 1.08 fold enrichment (6-mer frequency, TF over GST control) | 1.16 fold enrichment (6-mer frequency, TF over GST control) | 1.09 fold enrichment (6-mer frequency, TF over GST control) |
